The values below come from paper PMC5700166.

GST-Hu-p50, sequence (P19838 7-356): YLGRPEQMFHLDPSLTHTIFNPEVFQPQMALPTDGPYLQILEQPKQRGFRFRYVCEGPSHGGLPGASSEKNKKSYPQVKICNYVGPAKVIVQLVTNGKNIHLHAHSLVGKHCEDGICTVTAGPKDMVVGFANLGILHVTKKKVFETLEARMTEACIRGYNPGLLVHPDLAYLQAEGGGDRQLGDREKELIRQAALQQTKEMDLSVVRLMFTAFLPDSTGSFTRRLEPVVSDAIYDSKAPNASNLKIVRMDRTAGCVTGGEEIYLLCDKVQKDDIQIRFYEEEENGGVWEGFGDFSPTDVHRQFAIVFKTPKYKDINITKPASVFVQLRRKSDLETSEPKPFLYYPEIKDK

The assay has as its target GST-Hu-p50 (Homo sapiens, UniProt P19838 7-356). Kind of assay: protein-binding microarray (PBM); PBM: ~300 nM protein, 6 mM HEPES pH 7.8, 80 mM KCl, 0.5 mM EDTA, 0.5 mM EGTA, 6% glycerol, 35 ng/ul poly-dIdC, 1% milk, 1 h, room temperature; Ap Aiptasia and Nv Nematostella (sea anemones) / Co Capsaspora / Aq Amphimedon (sponge) / Dm Drosophila / Hu human; RHD is the Rel homology domain; high values mean tight binding. The settings on record: dsDNA, one strand shown.
As to “CCGATTAACATCAGACAATCCCCTGATGTTAATCGGGTCTTGATTCGCTTGACGCTGCTG”, the binding signal worked out at 5.79 z-score.
Consider “CCGATTAACATCAGGAAAACCCCTGATGTTAATCGGGTCTTGATTCGCTTGACGCTGCTG”, for which the binding signal was 7.4 z-score.
For “CCGATTAACATCAGGGAAATCACTGATGTTAATCGGGTCTTGATTCGCTTGACGCTGCTG”, the binding signal was found to be 4.18 z-score.
The figure for “CCGATTAACATCAGGAAAATCCCTGATGTTAATCGGGTCTTGATTCGCTTGACGCTGCTG” is 5.88 z-score; for “CCGATTAACATCAAAAAGCCCCCTGATGTTAATCGGGTCTTGATTCGCTTGACGCTGCTG” it is 7.23 z-score.
The figure for “CCGATTAACATCAAATCTCCCCCTGATGTTAATCGGGTCTTGATTCGCTTGACGCTGCTG” is 7.19 z-score; for “CCGATTAACATCACACTACCCCCTGATGTTAATCGGGTCTTGATTCGCTTGACGCTGCTG” it is 3.3 z-score.
Next, “CCGATTAACATCAGGGGGAAACATGATGTTAATCGGGTCTTGATTCGCTTGACGCTGCTG”: 6.58 z-score; “CCGATTAACATCAGGGGGAACGATGATGTTAATCGGGTCTTGATTCGCTTGACGCTGCTG”: 4.41 z-score; “CCGATTAACATCAAGTATCCCCCTGATGTTAATCGGGTCTTGATTCGCTTGACGCTGCTG”: 5.34 z-score.
In turn, “CCGATTAACATCAATCTTTCCCCTGATGTTAATCGGGTCTTGATTCGCTTGACGCTGCTG” returned a binding signal of 5.41 z-score.
The figure for “CCGATTAACATCAAAATTACCCATGATGTTAATCGGGTCTTGATTCGCTTGACGCTGCTG” is 4.15 z-score; for “CCGATTAACATCACAAAAGTCCCTGATGTTAATCGGGTCTTGATTCGCTTGACGCTGCTG” it is 6.52 z-score; for “CCGATTAACATCAGGGGGCAATATGATGTTAATCGGGTCTTGATTCGCTTGACGCTGCTG” it is 3.82 z-score.
Next, “CCGATTAACATCAGGGGACTACCTGATGTTAATCGGGTCTTGATTCGCTTGACGCTGCTG”: 4.79 z-score; “CCGATTAACATCACGGGATTTGGTGATGTTAATCGGGTCTTGATTCGCTTGACGCTGCTG”: 2.36 z-score.
The figure for “CCGATTAACATCACAAAGTCCCCTGATGTTAATCGGGTCTTGATTCGCTTGACGCTGCTG” is 6.44 z-score.
With “CCGATTAACATCAGAAATATCCCTGATGTTAATCGGGTCTTGATTCGCTTGACGCTGCTG”, the binding signal stood at 3.17 z-score.
Turning to “CCGATTAACATCAGGGGGTTGGATGATGTTAATCGGGTCTTGATTCGCTTGACGCTGCTG”, the binding signal came to 4.51 z-score.
The figure for “CCGATTAACATCACTACCCCCCCTGATGTTAATCGGGTCTTGATTCGCTTGACGCTGCTG” is 3.52 z-score; for “CCGATTAACATCAAATTCCCGGGTGATGTTAATCGGGTCTTGATTCGCTTGACGCTGCTG” it is 3.85 z-score.
The figure for “CCGATTAACATCAAATTACCCCCTGATGTTAATCGGGTCTTGATTCGCTTGACGCTGCTG” is 5.08 z-score.
The figure for “CCGATTAACATCAAAAAAACCCCTGATGTTAATCGGGTCTTGATTCGCTTGACGCTGCTG” is 7.76 z-score; for “CCGATTAACATCAGGGGATACACTGATGTTAATCGGGTCTTGATTCGCTTGACGCTGCTG” it is 3.83 z-score.
In turn, “CCGATTAACATCAATTTTCCCCATGATGTTAATCGGGTCTTGATTCGCTTGACGCTGCTG” had a binding signal of 6.08 z-score.
The figure for “CCGATTAACATCAAAAATCCCACTGATGTTAATCGGGTCTTGATTCGCTTGACGCTGCTG” is 3.73 z-score; for “CCGATTAACATCAGCAATTCCCCTGATGTTAATCGGGTCTTGATTCGCTTGACGCTGCTG” it is 6.4 z-score; for “CCGATTAACATCAGGGAAAAGTATGATGTTAATCGGGTCTTGATTCGCTTGACGCTGCTG” it is 2.97 z-score.
Regarding “CCGATTAACATCAATAACCCCCCTGATGTTAATCGGGTCTTGATTCGCTTGACGCTGCTG”, the binding signal worked out at 5.76 z-score.
Next, “CCGATTAACATCAGGGCATCCCCTGATGTTAATCGGGTCTTGATTCGCTTGACGCTGCTG”: 5.52 z-score; “CCGATTAACATCAGGGGGAGATATGATGTTAATCGGGTCTTGATTCGCTTGACGCTGCTG”: 5.93 z-score.
The figure for “CCGATTAACATCAGGGGATCCCCTGATGTTAATCGGGTCTTGATTCGCTTGACGCTGCTG” is 7.87 z-score.
The figure for “CCGATTAACATCACCCAATTCCCTGATGTTAATCGGGTCTTGATTCGCTTGACGCTGCTG” is 2.81 z-score; for “CCGATTAACATCAAGGGGAAAACTGATGTTAATCGGGTCTTGATTCGCTTGACGCTGCTG” it is 6.9 z-score; for “CCGATTAACATCAGGAAATCCCCTGATGTTAATCGGGTCTTGATTCGCTTGACGCTGCTG” it is 8.31 z-score.
As to “CCGATTAACATCATTTGGGAAAATGATGTTAATCGGGTCTTGATTCGCTTGACGCTGCTG”, the binding signal was 2.23 z-score.
The sequence “CCGATTAACATCAATATTCCCCATGATGTTAATCGGGTCTTGATTCGCTTGACGCTGCTG” displayed a binding signal of 5.88 z-score.
Next, “CCGATTAACATCAGATTTCCCCCTGATGTTAATCGGGTCTTGATTCGCTTGACGCTGCTG”: 7.39 z-score; “CCGATTAACATCAGGGCTGCCCCTGATGTTAATCGGGTCTTGATTCGCTTGACGCTGCTG”: 3.48 z-score.
